Source: PubChem BioAssay AID1159580 (chemical genetic matrix, 2015)
“And” between values parts separate entries of the source, which are not always exact repeats. Equal values may be shown once. The campaign covered roughly 5,500 compounds. About 2,000 (36%) were called active. Not shown: some 18% with an inconclusive outcome. Cut-off read from the data, not from the text of the source: active = normalized growth mostly below about 0.91 (no sharp cut-off); inconclusive = no clear call, values can overlap the other calls; inactive = mostly above about 0.92. Some of the results follow.

Assay: chemical genetic growth profiling, strain panel (AID 1159580);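 note: tested at 20 µM; growth read once vehicle control cultures reached saturation at 30 °C; 1 = growth at the plate median or of vehicle wells; lower values mean less growth of the strain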
Conditions: S. cerevisiae deletion strains, growth OD

Measured: normalized growth

CC1=CC(=O)CC(C)(C)C1(O)/C=C/C(C)=C\C(=O)O (stereo not given)
inactive: locus YAL013W, strain DEP1, active compounds read low 0.986 | locus YAL021C, strain ccr4, active compounds read low 0.996 | locus YAL026C, strain drs2, active compounds read low 1.03 | locus YAL030W, strain snc1, active compounds read low 1.02 | locus YBL061C, strain skt5, active compounds read low 1.02 | locus YBR009C, strain hhf1, active compounds read low 1.01 | locus YBR021W, strain FUR4, active compounds read low 1.02 | locus YBR023C, strain chs3, active compounds read low 1.03 | locus YBR171W, strain sec66, active compounds read low 1.02 | locus YBR229C, strain ROT2, active compounds read low 0.948 | locus YBR231C, strain swc5, active compounds read low 1.03 | locus YBR279W, strain paf1, active compounds read low 1.01 | locus YCL011C, strain gbp2, active compounds read low 1.02 | locus YCL016C, strain dcc1, active compounds read low 1.01 | locus YCL029C, strain bik1, active compounds read low 0.973 | locus YCL069W, strain vba3, active compounds read low 1.01 | locus YCR088W, strain abp1, active compounds read low 1.03 | locus YDL005C, strain med2, active compounds read low 1.03 | locus YDL035C, strain GPR1, active compounds read low 0.981 | locus YDL040C, strain nat1, active compounds read low 1.02 | locus YDL074C, strain BRE1, active compounds read low 0.985 | locus YDL101C, strain DUN1, active compounds read low 0.987 | locus YDL134C, strain PPH21, active compounds read low 0.984 | locus YDL185W, strain tfp1, active compounds read low 0.953 | locus YDL192W, strain arf1, active compounds read low 0.983 | locus YDR001C, strain nth1, active compounds read low 1.03 | locus YDR069C, strain doa4, active compounds read low 1.04 | locus YDR101C, strain arx1, active compounds read low 1.01 | locus YDR137W, strain rgp1, active compounds read low 1.01 | locus YDR150W, strain NUM1, active compounds read low 0.979 | locus YDR159W, strain sac3, active compounds read low 1.03 | locus YDR162C, strain NBP2, active compounds read low 0.979 | locus YDR195W, strain ref2 1.03 | locus YDR297W, strain sur2, active compounds read low 1.03 | locus YDR318W, strain mcm21, active compounds read low 0.979 | locus YDR334W, strain swr1, active compounds read low 1.02 | locus YDR335W, strain msn5, active compounds read low 1.03 | locus YDR388W, active compounds read low 0.985 | locus YDR392W, strain spt3, active compounds read low 1.01 | locus YDR502C, strain sam2, active compounds read low 0.993 | locus YEL003W, strain gim4, active compounds read low 1.02 | locus YEL037C, strain rad23, active compounds read low 1.02 | locus YEL061C, strain CIN8 (second series), active compounds read low 1.03 | locus YEL061C, strain CIN8, active compounds read low 0.986 | locus YER015W, strain faa2, active compounds read low 1.02 | locus YER016W, strain bim1, active compounds read low 1.01 | locus YER110C, active compounds read low 0.96 | locus YER111C, strain swi4, active compounds read low 1.02 | locus YER155C, strain BEM2 (second series), active compounds read low 1.05 | locus YER155C, strain BEM2, active compounds read low 0.995 | locus YER167W, strain BCK2, active compounds read low 0.988 | locus YFR010W, strain ubp6, active compounds read low 1.04 | locus YGL078C, strain dbp3, active compounds read low 0.987 | locus YGL086W, strain mad1, active compounds read low 1 | locus YGL167C, strain pmr1, active compounds read low 1.01 | locus YGL173C, strain kem1, active compounds read low 1.01 | locus YGL227W, strain vid30, active compounds read low 1.03 | locus YGL240W, strain doc1, active compounds read low 1.03 | locus YGL248W, strain PDE1, active compounds read low 0.977 | locus YGL253W, strain hxk2, active compounds read low 1.03 | locus YGR078C, strain PAC10, active compounds read low 0.983 | locus YGR135W, strain pre9, active compounds read low 0.976 | locus YGR252W, strain gcn5, active compounds read low 0.976 | locus YHR013C, strain ard1, active compounds read low 1.03 | locus YHR027C, strain rpn1, active compounds read low 1.02 | locus YHR030C, strain SLT2, active compounds read low 0.988 and 1.01 | locus YHR079C, strain IRE1 (second series), active compounds read low 0.974 | locus YHR079C, strain IRE1, active compounds read low 0.974 | locus YHR094C, strain hxt1, active compounds read low 0.966 | locus YHR129C, strain ARP1, active compounds read low 0.989 | locus YHR142W, strain chs7, active compounds read low 1.02 | locus YHR200W, strain rpn10, active compounds read low 0.984 | locus YIL066C, strain RNR3, active compounds read low 0.976 | locus YIL073C, strain SPO22, active compounds read low 0.896 | locus YIL125W, strain kgd1, active compounds read low 0.982 | locus YIR030C, strain dcg1, active compounds read low 0.983 | locus YJL092W, strain hpr5, active compounds read low 1.02 | locus YJL095W, strain BCK1 (second series), active compounds read low 1.02 | locus YJL095W, strain BCK1, active compounds read low 0.989 and 1.04 | locus YJL115W, strain asf1, active compounds read low 1.03 | locus YJL129C, strain trk1, active compounds read low 1.08 | locus YJL134W, strain LCB3, active compounds read low 0.973 | locus YJL154C, strain vps35, active compounds read low 1.02 | locus YJL164C, strain tpk1, active compounds read low 1.01 | locus YJL166W, strain qcr8, active compounds read low 1.04 | locus YJL168C, strain set2, active compounds read low 0.982 | locus YJL187C, strain SWE1 (second series), active compounds read low 0.972 | locus YJR043C, strain POL32, active compounds read low 0.978 | locus YJR066W, strain TOR1, active compounds read low 0.929 | locus YJR075W, strain HOC1, active compounds read low 0.985 | locus YKL009W, strain mrt4, active compounds read low 0.966 | locus YKL068W, active compounds read low 0.973 | locus YKL085W, strain MDH1 (second series), active compounds read low 0.983 | locus YKL085W, strain MDH1, active compounds read low 0.983 | locus YKL160W, strain elf1, active compounds read low 1.03 | locus YKR001C, strain vps1, active compounds read low 0.975 | locus YKR026C, strain gcn3, active compounds read low 1.03 | locus YKR091W, strain srl3, active compounds read low 1.02 | locus YLL001W, strain dnm1, active compounds read low 1.03 | locus YLL026W, active compounds read low 1.02 | locus YLL041C, strain sdh2, active compounds read low 1.02 | locus YLR027C, strain aat2, active compounds read low 1.03 | locus YLR039C, strain RIC1, active compounds read low 0.959 | locus YLR058C, strain SHM2, active compounds read low 0.973 | locus YLR102C, strain apc9, active compounds read low 0.974 | locus YLR113W, strain HOG1, active compounds read low 1.07 | locus YLR221C, strain rsa3, active compounds read low 1.01 | locus YLR258W, strain gsy2, active compounds read low 1.02 | locus YLR262C, strain YPT6 (second series), active compounds read low 1.04 | locus YLR262C, strain YPT6, active compounds read low 0.941 | locus YLR268W, strain sec22, active compounds read low 0.993 | locus YLR320W, strain mms22, active compounds read low 1.02 | locus YLR330W, strain CHS5, active compounds read low 0.992 | locus YLR342W, strain FKS1 (second series), active compounds read low 0.984 | locus YLR342W, strain FKS1, active compounds read low 1.03 | locus YLR357W, strain rsc2, active compounds read low 1.02 | locus YLR370C, strain arc18, active compounds read low 1.03 | locus YLR371W, strain rom2, active compounds read low 0.952 | locus YLR384C, strain iki3, active compounds read low 1.02 | locus YLR418C, strain cdc73, active compounds read low 0.93 | locus YML016C, strain PPZ1, active compounds read low 0.994 | locus YML032C, strain rad52, active compounds read low 0.97 | locus YML120C, strain ndi1, active compounds read low 1.02 | locus YML124C, strain tub3, active compounds read low 0.976 | locus YMR058W, strain fet3, active compounds read low 1.02 | locus YMR078C, strain ctf18, active compounds read low 0.963 | locus YMR125W, strain sto1, active compounds read low 1.06 | locus YMR129W, active compounds read low 1.03 | locus YMR205C, strain PFK2, active compounds read low 1.02 | locus YMR223W, strain ubp8, active compounds read low 0.941 | locus YMR231W, strain pep5, active compounds read low 1.01 | locus YMR307W, strain GAS1, active compounds read low 1 | locus YNL067W, strain RPL9B, active compounds read low 0.985 | locus YNL071W, strain lat1, active compounds read low 1.03 | locus YNL153C, strain GIM3, active compounds read low 0.987 | locus YNL183C, strain NPR1, active compounds read low 0.99 | locus YNL209W, strain ssb2, active compounds read low 1.02 | locus YNL233W, strain BNI4, active compounds read low 0.997 | locus YNL248C, strain rpa49, active compounds read low 1.02 | locus YNL250W, strain rad50, active compounds read low 0.964 | locus YNL271C, strain bni1, active compounds read low 0.978 | locus YNL298W, strain CLA4, active compounds read low 0.983 | locus YNL307C, strain MCK1, active compounds read low 0.973 | locus YNL322C, strain KRE1 (second series), active compounds read low 1.02 | locus YNL322C, strain KRE1, active compounds read low 0.987 | locus YNR049C, strain mso1, active compounds read low 1.02 | locus YNR052C, strain pop2, active compounds read low 0.989 | locus YOL012C, strain htz1 0.831 | locus YOL147C, strain pex11, active compounds read low 0.971 | locus YOR001W, strain rrp6, active compounds read low 1.01 | locus YOR061W, strain CKA2, active compounds read low 0.951 | locus YOR069W, strain VPS5, active compounds read low 0.992 | locus YOR070C, strain gyp1, active compounds read low 1.01 | locus YOR080W, strain dia2, active compounds read low 1.02 | locus YOR083W, strain WHI5, active compounds read low 1.02 | locus YOR106W, strain vam3, active compounds read low 1.04 | locus YOR136W, strain idh2, active compounds read low 0.977 | locus YOR144C, strain elg1, active compounds read low 0.97 | locus YOR184W, strain ser1, active compounds read low 0.98 | locus YOR231W, strain MKK1, active compounds read low 0.998 | locus YOR265W, strain rbl2, active compounds read low 1.03 | locus YOR270C, strain vph1, active compounds read low 1.08 | locus YOR290C, strain snf2, active compounds read low 1.02 | locus YOR316C, strain cot1, active compounds read low 0.971 | locus YPL051W, strain arl3, active compounds read low 1.03 | locus YPL055C, strain LGE1, active compounds read low 0.979 | locus YPL078C, strain atp4, active compounds read low 1.03 | locus YPL106C, strain sse1, active compounds read low 1.02 | locus YPL240C, strain hsp82, active compounds read low 1.04 | locus YPL256C, strain CLN2, active compounds read low 1.01 | locus YPR119W, strain clb2, active compounds read low 0.968 | locus YPR141C, strain kar3, active compounds read low 0.954 | locus YPR163C, strain tif3, active compounds read low 0.967 | locus YPR167C, strain met16, active compounds read low 0.958 | strain wtn01, active compounds read low 1.03
